PLK1 PBD inh = blocks phosphopeptide binding to human PLK1 polo-box domain; P53350; Plk1 PBD binding of FITC phosphopeptide, fluorescence polarization; Potency, µM, for inactives: max response, negative = inhibition, actives largely listed as inhibitors; 360,000 compounds, 2.8% hits; also: potency is read from the fitted curve at half-maximal effect; series mostly up to about 57 µM; % is scaled to controls: 0 for no effect and ±100 for the full control effect; nearly all actives have a fitted effect of over 65% in size
Target sequence (P53350 whole entry, looked up, the tested form may be a part): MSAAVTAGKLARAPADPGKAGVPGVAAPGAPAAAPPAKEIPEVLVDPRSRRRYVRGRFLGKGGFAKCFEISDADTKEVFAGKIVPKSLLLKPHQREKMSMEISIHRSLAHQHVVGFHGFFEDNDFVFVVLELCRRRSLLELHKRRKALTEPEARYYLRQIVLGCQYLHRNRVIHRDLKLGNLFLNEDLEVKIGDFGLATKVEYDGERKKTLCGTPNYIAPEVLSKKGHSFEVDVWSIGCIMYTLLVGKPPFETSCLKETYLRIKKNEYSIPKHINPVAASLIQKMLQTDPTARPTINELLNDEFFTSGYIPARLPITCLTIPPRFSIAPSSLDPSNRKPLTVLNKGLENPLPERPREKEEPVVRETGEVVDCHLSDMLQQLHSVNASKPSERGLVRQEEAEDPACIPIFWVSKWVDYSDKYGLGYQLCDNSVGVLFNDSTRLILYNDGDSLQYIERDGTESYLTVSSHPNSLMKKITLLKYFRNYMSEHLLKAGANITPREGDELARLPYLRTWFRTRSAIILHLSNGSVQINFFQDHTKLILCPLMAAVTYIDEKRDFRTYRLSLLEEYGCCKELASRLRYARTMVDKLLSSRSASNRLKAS
PI5P4Ka inh = inhibitors of human PI5P4K alpha; P48426; PI5P4Kalpha enzyme, ADP-Glo luminescence, 60 min; stronger effect = lower value; max response, %; 330,000 compounds, 1.2% hits; AID 652105; active = max response of -50% or lower; inconclusive = between -30% and -50%; inactive = -30% or higher; also: value at the top dose of about 77 µM; % is scaled to controls: 0 for no effect and ±100 for the full control effect
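Enzyme plus substrate dispensed, test compounds pinned in, then ATP (5 microM final) added. After 60 min at RT, ADP-Glo reagent 1 for 45 min and reagent 2 for 30 min preceded luminescence imaging.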
JMJD2A Tudor = JMJD2A Tudor domain (human) inhibition. O75164. Potency, µM (titrated, usually from 114 µM), without a hit: at the top dose activity change, negative = inhibition, actives largely listed as inhibitors. AID 504339. AlphaScreen JMJD2A-Tudor / H3K4me3 peptide binding. 390,000 compounds, 4.4% hits; also: potency is read from the fitted curve at half-maximal effect; % is scaled to controls: 0 for no effect and ±100 for the full control effect; nearly all actives have a fitted effect of over 50% in size
BAZ2B inh = inhibitors of human BAZ2B bromodomain; Q9UIF8; AlphaScreen BAZ2B-H3K14Ac peptide displacement; Potency, µM (top dose mostly 114 µM), for inactives: at the highest dose activity change, negative = inhibition, hits mostly inhibitors; 360,000 compounds, 4.4% hits; AID 504333; also: potency is read from the fitted curve at half-maximal effect; % is scaled to controls: 0 for no effect and ±100 for the full control effect; nearly all actives have a fitted effect of over 60% in size
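BAZ2B 50 nM plus b-H3(5-23)K14Ac 50 nM, PBS pH 7.4/0.01% Tween-20, 30 min RT; compound added (max 110 uM), 30 min RT; streptavidin donor/Ni-chelate acceptor beads 10 ug/mL final, 20 min dark; AlphaScreen read.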
G9a inh = blocks human histone lysine methyltransferase G9a; G9a H3K9 monomethylation, AlphaScreen, 2 h; Q96KQ7; 350,000 compounds, 8.8% hits; Potency, µM (top dose mostly 102 µM), for inactives: at the highest dose activity, negative = inhibition, usual class: inhibitors; AID 504332; also: potency is read from the fitted curve at half-maximal effect; % is scaled to controls: 0 for no effect and ±100 for the full control effect; nearly all actives have a fitted effect of over 75% in size
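Using a bead-based AlphaScreen, monomethylated H3K9 product from 2 h room-temperature reactions (G9a 20 nM, peptide 500 nM, SAM 20 uM) was detected with 0.5 ug/mL rabbit anti-H3K9me1 antibody.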
HP1b chromo inh = blocks HP1-beta chromodomain binding to methylated histone tails; P83916; AlphaScreen HP1-beta / biotin-H3K9me3 peptide binding; Potency, µM (doses to about 114 µM), for inactives: at the highest dose activity change, negative = inhibition, actives largely listed as inhibitors; 390,000 compounds, 0.56% hits; also: potency is read from the fitted curve at half-maximal effect; nearly all actives have a fitted effect of over 70% in size
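HP1-beta protein (50 nM final) preincubated 30 min at room temperature with biotinylated H3(1-18)K9me3 peptide (50 nM) in PBS pH 7.4, 0.01% Tween-20, then compound added for 30 min. AlphaScreen streptavidin donor/nickel chelate acceptor beads (10 ug/mL final), 30 min dark, luminescence read.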
* marks the source's active call; other numbers are inactive results; u = inconclusive; x = no result shown; [ ] = dose if it differs, or a comment. This is a sample that favours compounds with a hit; in the whole collection about 12% have one here. Unless noted, calls follow the shape of the dose curve; as a rule, active = well fitted curve in the direction sought with a large enough effect; inconclusive = small, poorly fitted or top-dose-only effect, or another doubt; inactive = no such curve, though single readings can be large; an effect the other way counts as inactive or inconclusive.

SMILES	PLK1 PBD inh	PI5P4Ka inh	JMJD2A Tudor	BAZ2B inh	G9a inh	HP1b chromo inh
Cc1ccccc1C(=O)NNC(=O)CCc1ccccc1	-2%	13	-8%[11.4 µM]	3%	-9%[12.7 µM]	39%
CCn1c(/C=C2\C(=O)N(C)c3ccccc32)nc2ccccc2c1=O	-5%	1	u	56µM*	-16%[59 µM]	-12%
COc1ccc(C(=O)n2nnc3ccccc32)cc1Br	1.5µM*	x	-6%	u	u	40%
O=C1/C(=C/c2cccs2)SC(=S)N1NS(=O)(=O)c1ccccc1	-28%	-73*	u	u	u	20%
CCn1c(SCC(=O)Nc2oc(-c3ccccc3)c(-c3ccccc3)c2C#N)nnc1-c1ccco1	-20%	-24	u	-36%	u	-12%
Oc1[nH]c2ccccc2c1N=Nc1ccccc1Cl	6%	-7	-8%	x	x	32%
CCc1nnc(NS(=O)(=O)c2ccc(NC(=S)NC(=O)c3ccc(F)cc3)cc2)s1	-13%	-15	-27%	u	-8%[59 µM]	-12%
COc1cc(OC)cc(-c2cc3cc4c(cc3cn2)OCO4)c1	5%	11	-8%	x	x	14%
O=C(NCc1ccc2c(c1)OCO2)c1ccc2c(c1)S(=O)(=O)c1ccccc1C2=O	-9%	-10	-32%	x	x	4%
Cc1ccc2c(c1)N(C(=O)CCC(=O)NCc1cccc(F)c1)CC(C)O2 (centres undefined)	x	x	-19%	-1%	-6%[59 µM]	26%
Cc1ccc(C)c(NC(=O)CSc2nccn2-c2cccc(C)c2C)c1	x	x	u	10µM*	18µM*	u
Cc1cc(C)c(C)c(OCCCCN(C)Cc2ccccc2)c1	4%	-3	11µM*	50µM*	10µM*	u
COc1cc(C(=O)Nc2ccc(N(C)C)cc2)cc(OC)c1OC	-1%	x	u	u	45µM*	-5%
CC1=NN(C(C#N)c2ccccc2C)C(C)(C)C1 (centres undefined)	-3%	-5	1%	-14%	1%	44%
COc1ccccc1NC(=S)c1ccccc1	27µM*	-9	-21%	-10%	7.9µM*	-27%
COc1ccc(-c2ccc(CCC(=O)O)n2NC(=O)c2ccc(O)cc2)cc1	-3%	0	-17%	-14%	7%	45%
CNC(=O)Nc1cc(C)nn1C	19µM*	-27	u	-17%	5%	18%
O=C1NC(=S)N/C1=C/c1cccc([N+](=O)[O-])c1	-13%	0	-16%	-12%	-4%	16%
COCCn1c(=NC(=O)c2cc(Cl)sc2Cl)sc2cc(S(N)(=O)=O)ccc21	-5%	2	-7%	-8%	28µM*	16%
Cc1ccc(-n2c(CSc3nc(C)cc(C)n3)n[nH]c2=S)cc1	1%	-3	25µM*	-1%	4µM*	25%
CCOCC(=O)N1CCc2ccccc21	-14%	-9	-7%	6%	-8%[12.7 µM]	35%
Cc1cccc(OCCn2c(SCC(=O)O)nc3ccccc32)c1	x	x	-8%	-1%	u	39%
CC(C)(C)c1ccc(OCc2ccc(C(=O)Nc3cccnc3)o2)cc1	-5%	-8	-28%	-21%	-6%	16%
O=C(CC1OC(=O)c2ccccc21)NNC(=O)c1ccc(F)cc1 (centres undefined)	-2%	-6	-6%	5%	4%[12.7 µM]	46%
O=C(COC(=O)c1cccc(Br)c1)NCCC1=CCCCC1	-3%	5	-5%	x	3%	19%
SMILES	PLK1 PBD inh	PI5P4Ka inh	JMJD2A Tudor	BAZ2B inh	G9a inh	HP1b chromo inh
CN1CCc2c(sc3c2C(=O)NC(c2ccc(OC(=O)c4ccc(C(C)(C)C)cc4)cc2)N3)C1 (centres undefined)	x	x	-17%	-34%	7.9µM*	5%
COc1cc(/C=C2/C(=O)NN(c3ccc(F)cc3)C2=O)cc(Cl)c1O	30µM*	u	32µM*	32µM*	28µM*	u
CCN1CCN(CC(=O)N/N=C/c2cc(Br)cs2)CC1	-14%	1	4µM*	25µM*	x	u
CCOc1ccc(/C=C2\SC(=S)N(NS(=O)(=O)c3ccc(C)cc3)C2=O)cc1OC	u	2	u	u	u	-10%
COC(=O)c1cc2sc(C)cc2n1CC(=O)Nc1cccc(SC)c1	x	x	-16%	3%	4%[59 µM]	3%
CN(Cc1ccc(OCC(O)CN(C)Cc2ccccc2)cc1)Cc1nccn1C (centres undefined)	-7%	4	-34%	u	-106%[59 µM]	16%
CCCc1nc2sc3c(SCC(=O)NCc4ccco4)ncnc3c2c2c1CCC2	u	x	22µM*	28µM*	40µM*	u
CC(C)[C@@H]1N[C@]2(C(=O)Nc3ccccc32)[C@@H]2C(=O)N(c3cccc(C(F)(F)F)c3)C(=O)[C@@H]21	-2%	x	-7%	11%	50µM*	34%
Cc1ccc(Cc2c(C3CCCCC3)nc3cc(C)c(Br)c(C)n23)cc1	-5%	11	x	x	x	x
COc1ccccc1-n1c(SCC(N)=O)nc2sc3c(c2c1=O)CCC3	5%	-8	-20%	-28%	-16%	-7%
COC(=O)c1sc(=S)sc1C(=O)OC	-22%	x	u	-38%	28µM*	u
CCc1ccccc1NC(=O)C(=O)NCCCN1CCOCC1	x	x	-10%	2%	-41%[59 µM]	31%
COc1cccc(C2C(C(C)=O)=C(O)C(=O)N2CCc2c[nH]c3ccccc23)c1 (centres undefined)	-9%	2	u	-31%	-3%[59 µM]	-1%
COc1ccc(S(=O)(=O)N2CCCC(C(=O)NC3CC3)C2)cc1OC (centres undefined)	5%	-6	-8%	1%	-8%	24%
CCOC(=O)[C@H]1[C@H]2COc3ccc(Cl)cc3[C@@H]2N2C(=O)CN(CC3CCCO3)C(=O)[C@@]12C (some centres undefined)	5%	-2	-8%	-2%	6%[0.501 µM]	32%
CCOc1ccccc1NC(=O)C1=C(C)Nc2ncnn2C1c1ccco1 (centres undefined)	x	x	-1%	-2%	1%[59 µM]	23%[57 µM]
O=C(Cc1ccccc1)NNC(=S)NC(=O)c1cccnc1	1%	-4	25µM*	5%	10µM*	18%
COc1cc(C(=S)N2CCOCC2)ccc1OC(=O)c1ccccc1[N+](=O)[O-]	-23%	0	u	-12%	x	-13%
Cn1nc(-c2ccc(OCC(=O)Nc3ccc(Cl)cc3)cc2)c2ccccc2c1=O	x	x	u	u	u	7%
CCn1nnc(NC(=O)c2cccnc2)n1	u	-10	-5%	-30%	40µM*	-18%
